# Test results as given in PMC11062922 (Nature Chemical Biology, 2023).
# Like-named read-outs stand apart in the source and are kept apart here.
# What was measured:
# Design in all cases: species or system human, MV4-11 + K-562 + COLO205 + SK-N-BE2 + OVCAR-8
# HSP90B1 = conditions: read-out: apparent Kd; compound concentrations: 100 nM and 1000 nM (sheet 'Samples'), CATDS: 0.19171870490815801; n = 1
# PIK3CA = conditions: read-out: apparent Kd; compound concentrations: 100 nM and 1000 nM (sheet 'Samples'), CATDS: 0.37756355389393098; n = 1
# PIK3CD = conditions: read-out: apparent Kd; compound concentrations: 100 nM and 1000 nM (sheet 'Samples'), CATDS: 0.43898083182903402; n = 1
# PIM2 = conditions: read-out: apparent Kd, n = 1
# IARS = conditions: read-out: apparent Kd, n = 1
# GSK3A = conditions: read-out: apparent Kd; compound concentrations: 100 nM and 1000 nM (sheet 'Samples'), CATDS: 1; n = 1
# ILK = conditions: read-out: apparent Kd; compound concentrations: 100 nM and 1000 nM (sheet 'Samples'), CATDS: 0.49132594031882498; n = 1
# MAPK10 = conditions: read-out: apparent Kd, compound concentrations: 100 nM and 1000 nM (sheet 'Samples'), n = 1
# RIOK2 = conditions: read-out: apparent Kd; compound concentrations: 100 nM and 1000 nM (sheet 'Samples'), CATDS: 0.52054883723006395; n = 1
# MAPK14 = conditions: read-out: apparent Kd, compound concentrations: 100 nM and 1000 nM (sheet 'Samples'), n = 1
# JAK2 = conditions: read-out: apparent Kd; compound concentrations:100 nM and 1000 nM (sheet 'Samples'); n = 1
# MAPK11 = conditions: read-out: apparent Kd; compound concentrations: 100 nM and 1000 nM (sheet 'Samples'), CATDS: 0.82795584306013303; n = 1
# [1] = compound concentrations:100 nM and 1000 nM (sheet 'Samples')
structure (smiles),measurement,setting,value
COc1ccc(Nc2nccc(N3CCC(NC(=O)c4cc5ccccc5s4)C3)n2)cc1 (stereo not shown) [GSK1379738A],potency estimated from few doses,HSP90B1,1.35 µM
same,potency estimated from few doses,PIK3CA,0.248 µM
same,potency estimated from few doses,PIK3CD,0.19 µM
same,potency estimated from few doses,"PIM2; compound concentrations: 100 nM and 1000 nM (sheet 'Samples'), CATDS: 0.17072245355379401",2.15 µM
Cc1ccc(-c2nc(Nc3ccncc3)c3ccccc3n2)s1 [GSK189015A],potency estimated from few doses,"IARS; compound concentrations: 100 nM and 1000 nM (sheet 'Samples'), CATDS: 1",1.44 µM
CN1CCN(Cc2ccc(-c3cc4ncnc(Nc5ccc(OCc6cccc(F)c6)c(Cl)c5)c4s3)o2)CC1 [GW784684X],potency estimated from few doses,IARS; [1],1.61 µM
Cl.Cn1cc(C2=C(c3ccc(N)cc3)C(=O)NC2=O)c2ccccc21 [RO0317373-001],potency estimated from few doses,GSK3A,0.866 µM
Cn1cc(C2=C(c3cn(C)c4cc(Cl)ccc34)C(=O)NC2=O)c2ccccc21 [RO0317597-000],potency estimated from few doses,ILK,1.59 µM
same,potency estimated from few doses,MAPK10; CATDS: 0.50898583433438105,1.48 µM
CS(=O)(=O)CCNCc1ccc(-c2ccc3ncnc(Nc4ccc(OCc5ccccc5)c(C(F)(F)F)c4)c3c2)o1.Cl [GW574782A],potency estimated from few doses,"IARS; compound concentrations: 100 nM and 1000 nM (sheet 'Samples'), CATDS: 0.48101189655770898",1.95 µM
same,potency estimated from few doses,RIOK2,1.67 µM
Cl.Cn1c(=O)c(Oc2ccc(F)cc2F)cc2cnc(NC(CO)CO)nc21 [RO3310123-001],potency estimated from few doses,MAPK10; CATDS: 0.34863308961168299,1.5 µM
same,potency estimated from few doses,MAPK14; CATDS: 0.88366158604644096,0.106 µM
CC(=O)N[C@@H](Cc1ccc(OP(=O)(O)O)cc1)C(=O)N[C@H]1CCC(=O)N2CCC[C@@H](C(=O)NCc3ccccc3)N2C1=O [RO0324253-000],potency estimated from few doses,JAK2,0.712 µM
same,potency estimated from few doses,PIM2; [1],1.77 µM
Cl.Nc1c(C(=O)c2cccc(-c3cccnc3)c2)cnn1-c1ccc(F)cc1F [RO1164194-001],potency estimated from few doses,MAPK11,0.112 µM
same,potency estimated from few doses,MAPK14; CATDS: 0.35813974934326798,0.968 µM
O=C(O)/C=C/C(=O)O.OCCCNc1nccc(-c2c(-c3ccc(F)cc3)nn3cc(C(F)(F)F)ccc23)n1 [GW569293E],potency estimated from few doses,MAPK10; CATDS: 0.51132000357216201,1.43 µM
same,potency estimated from few doses,MAPK14; CATDS: 0.48917036256560797,1.57 µM
